Source: PubChem BioAssay (Tox21)
Records with an inconclusive call do not appear. Active and inactive are the calls of the source. Unless noted, calls follow the shape of the dose curve; as a rule, active = well fitted curve in the direction sought with a large enough effect in the repeat runs; inconclusive = weak or mixed curves; inactive = no such curve, though single readings can be large; an effect the other way counts as inactive or inconclusive.

Key:
[1] = qHTS assay for small molecule agonists of the p53 signaling pathway (AID 651631; calls by dose curve; also: nearly all actives have a fitted effect of over 15% in size)
Outline: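 We treat p53RE-bla HCT-116 cells with compounds for 16 h at 37 °C, add LiveBLAzer B/G FRET substrate for 2 h at room temperature, and measure fluorescence intensity.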

[2] = qHTS assay for small molecules that induce genotoxicity in human embryonic kidney cells expressing luciferase-tagged ATAD5 (AID 651632); also: nearly all actives have a fitted effect of over 15% in size
Outline: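 Luminescent reporter readout, HEK293T ATAD5-luc line: 16 hr drug exposure (37C, 5% CO2) followed by Amplite, 30 min RT.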

[3] = qHTS assay for small molecule agonists of the p53 signaling pathway - cell viability (AID 651633; calls by dose curve;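 also: p53RE-bla HCT reporter cells with a stable beta-lactamase p53 reporter; series mostly up to about 83 µM; nearly all actives have a fitted effect of over 30% in size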)
Outline: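 p53RE-bla cells, seeded at 4,000 per well and rested 5 h at 37 C/5% CO2, received compounds in DMSO for 16 h at 37 C. CellTiter-Glo was then added, and luminescence was read after 30 min at room temperature to gauge cytotoxicity.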

[4] = qHTS assay for small molecules that induce genotoxicity in human embryonic kidney cells expressing luciferase-tagged ATAD5 - cell viability (AID 651634; calls by dose curve; also: nearly all actives have a fitted effect of over 25% in size)
Outline: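 Viability read: CellTiter-Fluor fluorescence, 30 min at 37C. Cells: HEK293T, luciferase-tagged ATAD5. Exposure: 15.5 hr, 37C, 5% CO2, compound or DMSO vehicle.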

[5] = qHTS assay to test for compound auto fluorescence at 590 nm (red) in HepG2 cells (AID 720674)
Outline: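 Rose Bengal sodium served as the red fluorophore standard. HepG2 monolayers (overnight attachment, MEM with 10% FBS) were exposed to test compounds for 1 hr at 37 C and read at Ex 540/Em 590 nm.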

[6] = qHTS assay to test for compound auto fluorescence at 535 nm (green) in HepG2 cells (AID 720675)
[7] = qHTS assay to test for compound auto fluorescence at 460 nm (blue) in HEK293 cells (AID 720678)
Outline: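 After cell attachment (4-5 hr, 37C), compounds were pinned onto HEK293 monolayers in 10% dialyzed FBS medium. The blue channel (405/460 nm) was read following overnight culture. Equivalency was calculated against triamterene.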

[8] = qHTS assay to test for compound auto fluorescence at 535 nm (green) in HEK293 cells (AID 720680)
[9] = qHTS assay to test for compound auto fluorescence at 460 nm (blue) in HEK293 cell free culture (AID 720681)
Outline: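 Test compounds were pinned into cell-free culture medium (DMEM with 10% FBS) and fluorescence was read directly at Ex/Em 405/460 nm. Signals were expressed as fluorescence equivalents of triamterene, with DMSO vehicle as control.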

[10] = qHTS assay to test for compound auto fluorescence at 535 nm (green) in HEK293 cell free culture (AID 720682)
Outline: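 Green-channel intensity (Ex/Em 485/535 nm) was recorded from compound-treated wells containing only DMEM with 10% FBS. Fluorescein provided the equivalency standard.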

[11] = qHTS assay to test for compound auto fluorescence at 590 nm (red) in HEK293 cell free culture (AID 720683)
Outline: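 Tox21 10K library compounds were pinned into cell-free DMEM with 10% FBS and fluorescence was read at excitation 540 nm. Activity is expressed as Rose Bengal sodium equivalency.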

[12] = qHTS assay to test for compound auto fluorescence at 460 nm (blue) in HepG2 cell free culture (AID 720685)
Outline: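 Compound (23 nL) or DMSO pinned into cell-free MEM with 10% FBS; blue fluorescence read at 405/460 nm excitation/emission, expressed as auto-fluorescence equivalency to triamterene.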

[13] = qHTS assay to test for compound auto fluorescence at 460 nm (blue) in HepG2 cells (AID 720687)
Outline: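 Cells (2,000/well in MEM with 10% FBS) attached overnight at 37 C, then were exposed to compound or DMSO for 1 hr at 37 C, 5% CO2. Fluorescence read at Ex/Em 405/460 nm, expressed as triamterene-equivalent signal.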

[14] = target: Glucocorticoid receptor (Homo sapiens) (UniProt P04150); assay: qHTS assay to identify small molecule agonists of the glucocorticoid receptor (GR) signaling pathway (AID 720691; active = well fitted activation curve with a large enough effect in the signal ratio in the repeat runs, not every such curve was filed as active; the % refers to the signal ratio)
Outline: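 qHTS in GR-bla HeLa cells: 4 h settling at 37 C/5% CO2, 18 h compound incubation at 37 C, 2 h LiveBLAzer B/G FRET substrate at room temperature, fluorescence intensity measured.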

[15] = qHTS assay for small molecule disruptors of the mitochondrial membrane potential - cell viability (AID 720634; calls by dose curve;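 also: human HepG2 liver cancer cells; series mostly up to about 83 µM; nearly all actives have a fitted effect of over 20% in size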)
Outline: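 HepG2, 1 hr compound, 37 C. ATP luminescence via CellTiter-Glo, 30 min RT, same well as m-MPI.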

[16] = qHTS assay to test for compound auto fluorescence at 590 nm (red) in HepG2 cell free culture (AID 720684)
Outline: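 Measured in medium alone (MEM containing 10% FBS) following pintool addition of compound; emission at 590 nm with 540 nm excitation, referenced to Rose Bengal sodium.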

[17] = qHTS assay to test for compound auto fluorescence at 535 nm (green) in HepG2 cell free culture (AID 720686)
[18] = target: Glucocorticoid receptor (Homo sapiens) (UniProt P04150); assay: qHTS assay to identify small molecule antagonists of the glucocorticoid receptor (GR) signaling pathway (AID 720692; active = well fitted inhibition curve with a large enough effect in the signal ratio in the repeat runs, not every such curve was filed as active; the % refers to the signal ratio)
Outline: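 Inhibition of glucocorticoid signalling is measured in HeLa cells with a GRE-controlled beta-lactamase reporter; cells are co-treated with compound and 5 nM dexamethasone (final) for 18 h before FRET substrate readout.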

[19] = qHTS assay to test for compound auto fluorescence at 590 nm (red) in HEK293 cells (AID 720679)
Outline: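 Plates of HEK293 cells (10% dialyzed FBS) are treated with 23 nL compound or DMSO vehicle after a 4-5 hr attachment period, incubated overnight at 37C, and read for red fluorescence at 540/590nm.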

[20] = qHTS assay for small molecule disruptors of the mitochondrial membrane potential (AID 720635); also: potency is read from the fitted curve at half-maximal effect
Outline: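 HepG2 cells (2,000/well) attached overnight at 37C, then took compound for 1 hr at 37C, 5% CO2. Mito-MPS dye was added for 30 min; fluorescence was read at 490/535 nm (monomers) and 540/590 nm (aggregates).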
% is scaled to controls: 0 for no effect and ±100 for the full control effect.

Sequence of Glucocorticoid receptor (Homo sapiens) (P04150 whole entry, looked up): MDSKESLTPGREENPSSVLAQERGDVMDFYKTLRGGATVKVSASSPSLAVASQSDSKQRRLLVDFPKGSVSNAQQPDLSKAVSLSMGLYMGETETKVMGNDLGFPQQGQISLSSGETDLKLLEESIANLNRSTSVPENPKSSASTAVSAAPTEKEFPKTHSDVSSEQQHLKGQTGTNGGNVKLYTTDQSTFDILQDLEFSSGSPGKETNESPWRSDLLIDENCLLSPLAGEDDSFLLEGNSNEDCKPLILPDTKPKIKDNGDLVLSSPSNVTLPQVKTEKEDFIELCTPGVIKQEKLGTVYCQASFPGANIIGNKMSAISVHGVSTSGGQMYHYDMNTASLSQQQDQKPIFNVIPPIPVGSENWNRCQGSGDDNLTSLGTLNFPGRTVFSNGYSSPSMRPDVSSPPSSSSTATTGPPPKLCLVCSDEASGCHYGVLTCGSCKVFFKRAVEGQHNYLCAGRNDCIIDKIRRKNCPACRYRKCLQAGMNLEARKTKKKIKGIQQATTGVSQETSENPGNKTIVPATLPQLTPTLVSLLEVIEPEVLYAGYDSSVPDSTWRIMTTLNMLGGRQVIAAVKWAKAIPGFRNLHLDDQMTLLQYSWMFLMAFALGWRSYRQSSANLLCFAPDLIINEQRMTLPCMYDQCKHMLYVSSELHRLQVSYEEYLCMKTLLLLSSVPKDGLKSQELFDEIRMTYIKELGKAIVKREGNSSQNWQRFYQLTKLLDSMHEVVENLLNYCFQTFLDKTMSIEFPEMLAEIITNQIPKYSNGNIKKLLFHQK

CC(C)C[C@@H](N)C(=O)O
inactive: Potency [1] | Potency [2] | Potency [3] | Potency [4] | outcome [5] | outcome [6] | outcome [7] | outcome [8] | outcome [9] | outcome [10] | outcome [11] | outcome [12] | outcome [13] | Potency [14]

CCCCN1C=CN(C)C1
inactive: Potency [1] | Potency [2] | Potency [3] | Potency [4] | outcome [15] | fluorescence, relative to Rose Bengal [5] -0.0028% [at 18.6 µM] | fluorescence, % of fluorescein control [6] -0.0563% [at 18.6 µM] | fluorescence, % of triamterene [7] 0.173% [at 18.6 µM] | fluorescence, % of fluorescein [8] -0.0653% [at 18.6 µM] | fluorescence, % of fluorescent control [9] -0.116% [at 18.6 µM] | activity change [10] 0.0078% [at 18.6 µM] | fluorescence, % of fluorescent control [11] 0.0298% [at 18.6 µM] | fluorescence, % of Rose Bengal [16] 0.057% [at 18.6 µM] | fluorescence, % of fluorescent control [12] -0.0433% [at 18.6 µM] | fluorescence, % of fluorescein control [17] -0.069% [at 18.6 µM] | fluorescence, % of fluorescent control [13] 0.0295% [at 18.6 µM] | Potency [14] | Potency [18]

CC(C)CC(C)(N)C#N (stereo not given)
inactive: Potency [1] | Potency [2] | Potency [3] | Potency [4] | outcome [15] | outcome [5] | outcome [7] | outcome [19] | outcome [8] | outcome [9] | outcome [10] | outcome [11] | outcome [16] | outcome [12] | outcome [17] | outcome [13] | Potency [14]

O=[N+]([O-])c1ccc(/C=N\O)o1
inactive: Potency [1] | Potency [2] | Potency [3] | Potency [4] | outcome [15] | outcome [5] | outcome [19] | outcome [8] | outcome [9] | outcome [10] | outcome [11] | outcome [16] | outcome [12] | outcome [17] | outcome [13] | Potency [14] | Potency [18]

CCCc1nn(C)c2c(=O)[nH]c(-c3cc(S(=O)(=O)N4CCN(C)CC4)ccc3OCC)nc12
inactive: Potency [1] | Potency [2] | Potency [3] | Potency [4] | outcome [15] | outcome [5] | outcome [6] | outcome [19] | outcome [8] | outcome [9] | outcome [10] | outcome [11] | outcome [16] | outcome [12] | outcome [17] | outcome [13] | Potency [14]

CCOC(=O)c1cnc2c(cnn2CC)c1NN=C(C)C
inactive: Potency [1] | Potency [2] | Potency [3] | Potency [4] | outcome [15] | outcome [6] | outcome [7] | outcome [19] | outcome [8] | outcome [9] | outcome [10] | outcome [11] | outcome [16] | outcome [12] | outcome [17] | outcome [13]

OCCCCCO
inactive: Potency [1] | Potency [2] | Potency [3] | Potency [4] | outcome [5] | outcome [6] | outcome [7] | outcome [19] | outcome [8] | outcome [9] | outcome [10] | outcome [11] | outcome [16] | outcome [12] | outcome [17] | outcome [13]

c1ccc2sc(SN3CCOCC3)nc2c1
inactive: Potency [1] | Potency [2] | Potency [3] | outcome [15] | outcome [5] | outcome [6] | outcome [8] | outcome [9] | outcome [10] | outcome [11] | outcome [12] | outcome [17] | outcome [13] | Potency [14] | Potency [18]

NO
inactive: Potency [1] | Potency [3] | Potency [4] | outcome [15] | outcome [5] | outcome [7] | outcome [8] | outcome [9] | outcome [10] | outcome [11] | outcome [16] | outcome [12] | outcome [17] | outcome [13]
active: Potency [20] 55.5 µM

CCN1CCOCC1
inactive: Potency [1] | Potency [2] | Potency [3] | outcome [15] | Potency [20] | outcome [5] | outcome [7] | outcome [19] | outcome [8] | outcome [9] | outcome [10] | outcome [11] | outcome [12] | outcome [17] | outcome [13]
